Screening data from PubChem BioAssay.
Rows were chosen to be rich in hits. Some 4.7% of all compounds tested hit in one or more screens of this group.
D3 antag = antagonists of human D3 dopamine receptor; P35462; D3R cells, DiscoveRx beta-arrestin luminescence, antagonist mode; active compounds read low; max response, negative = inhibition, %; 360,000 tested, 2.5% active; in the data active means max response below about -50%; inconclusive means no clear call, values can overlap the other calls; further: on the % scale 0 is the no-effect control and ±100 the full control effect
Target sequence (P35462 whole entry, looked up): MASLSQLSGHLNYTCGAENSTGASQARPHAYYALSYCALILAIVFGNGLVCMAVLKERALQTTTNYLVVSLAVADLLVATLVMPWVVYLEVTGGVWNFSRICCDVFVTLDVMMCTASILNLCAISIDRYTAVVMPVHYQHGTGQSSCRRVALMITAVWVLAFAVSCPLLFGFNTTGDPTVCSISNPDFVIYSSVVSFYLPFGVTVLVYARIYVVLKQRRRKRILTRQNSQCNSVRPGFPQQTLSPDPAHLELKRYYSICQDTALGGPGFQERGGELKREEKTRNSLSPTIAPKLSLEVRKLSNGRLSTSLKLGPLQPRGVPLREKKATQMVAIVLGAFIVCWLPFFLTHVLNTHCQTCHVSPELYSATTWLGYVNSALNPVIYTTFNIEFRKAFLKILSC
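Cells expressing the human receptor were seeded at 1500 cells/well, incubated overnight at 37 degrees C in 5% CO2, then exposed to library compounds with dopamine controls for 90 minutes at 37 degrees C before luminescent detection.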
TGFb inhibitor = inhibitors of TGF-b signaling | 410,000 tested, 1.2% active | AID 588855 | Potency, µM (titrated, usually from 46.1 µM), for inactives: at the highest dose activity, negative = inhibition, hits mostly inhibitors | HepG2 CAGA-GFP TGF-b/SMAD3 reporter, GFP fluorescence, 18 h; TGF-beta stimulated, 500 pg/mL final; further: potency means the concentration at half of the fitted maximal effect; on the % scale 0 is the no-effect control and ±100 the full control effect; nearly all actives have a fitted effect of over 65% in size
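HEPG2 CAGA-GFP, 1000 cells/well; 2 h settle, 37 C; cpd via pin tool; TGF-b 500 pg/mL final; 18 h, 37 C; GFP imaging ex488/em500-530; %Activity normalised to -TGF-b and +DMSO controls; CRC fit, curve class.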
ATXN viability = viability counter-screen for ATXN expression inhibitors. S2 cells (HEK-293 line with an ATXN2-luciferase reporter) viability, CellTiter-Fluor protease fluorescence, 24 h. Potency, µM (series often up to 56.7 µM), most hits filed as cytotoxic. 400,000 tested, 0.49% active; further: potency means the concentration at half of the fitted maximal effect; nearly all actives have a fitted effect of over 40% in size
HepG2 tox-1 = HepG2 cytotoxicity, counter-screen for TGF-b inhibitors. HepG2 CAGA-GFP viability, ATP luminescence, 18 h. 410,000 tested, 0.76% active. Potency, µM (series often up to 46.1 µM), without a hit: at the highest dose activity change, negative = cytotoxicity, hits mostly cytotoxic. AID 588856; further: potency means the concentration at half of the fitted maximal effect
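CellTiter-Glo luminescence gave cytotoxicity after 18 hours at 37 degrees C. The cells were HepG2 CAGA-GFP in 1% FBS DMEM, stimulated with 500 pg/mL TGF-beta after compound addition. %Activity was normalised to no-cell wells (complete cell-killing) and DMSO (no toxicity), and curves were fitted and classified.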
DRD3 agonist = D3 dopamine receptor (human) agonism; 410,000 tested, 0.58% active; D3R DiscoveRx beta-arrestin cells, luminescence, 90 min; P35462; max activation, %; in the data active means max activation above about 30%; further: 0% is about no effect
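Agonist mode: compounds and dopamine controls were applied to plated cells for 90 min at 37 degrees C after an overnight attachment at 1500 cells/well. Luminescent read-out followed 30 - 60 minutes at room temperature with DiscoveRx detection reagent.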
ATXN2 expr inh = reduces ATXN2 reporter expression in HEK-293 cells. 360,000 tested, 0.72% active. Potency, µM (highest dose often 57 µM), without a hit: at the top dose activity change, negative = inhibition, usual class: inhibitors. HEK-293 ATXN2-luciferase reporter, luminescence, 24 h. AID 1745845; further: potency means the concentration at half of the fitted maximal effect; on the % scale 0 is the no-effect control and ±100 the full control effect; nearly all actives have a fitted effect of over 55% in size
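ATXN2-luciferase reporter cells (luciferase flanked by upstream and downstream ATXN2 gene portions) were treated 24 h at 37 °C with compounds at up to 57 uM. SteadyGlo luminescence gave expression; GF-AFC fluorescence gave viability.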
TGFb CAGA inh = confirmation of TGF-b signaling inhibitors in HepG2 reporter cells; shares compounds with TGFb inhibitor; HepG2 CAGA-GFP TGF-b reporter, GFP fluorescence, 18 h; cells stimulated with TGF-beta, 500 pg/mL; Potency, µM (doses to about 46.1 µM), inactives show at the top dose activity, negative = inhibition, most hits filed as inhibitors; 1,600 tested, 63% active; AID 720534; further: potency means the concentration at half of the fitted maximal effect; on the % scale 0 is the no-effect control and ±100 the full control effect; nearly all actives have a fitted effect of over 65% in size
HepG2 tox-2 = counter-screen for TGF-b inhibitors: cytotoxicity in HepG2 cells; shares compounds with TGFb inhibitor; HepG2 CAGA-GFP viability, ATP luminescence, 18 h; cells stimulated with TGF-beta, 500 pg/mL; Potency, µM (series often up to 46.1 µM), without a hit: at the top dose activity, negative = cytotoxicity, most hits filed as inhibitors; 1,600 tested, 27% active; AID 720535; further: potency means the concentration at half of the fitted maximal effect; on the % scale 0 is the no-effect control and ±100 the full control effect; nearly all actives have a fitted effect of over 70% in size
CCL64 TGFb inh = blocks TGF-b signaling in CCL64 reporter cells; shares compounds with TGFb inhibitor; CCL64 CAGA-GFP reporter, TGF-b stimulated, GFP fluorescence, 18 h; Potency, µM (titrated, usually from 46.1 µM), without a hit: at the highest dose activity, negative = inhibition, hits mostly inhibitors; 1,600 tested, 41% active; AID 720536; further: potency means the concentration at half of the fitted maximal effect; nearly all actives have a fitted effect of over 65% in size
TGFb COP inh = TGF-b inhibition validated with COP promoter. shares compounds with TGFb inhibitor. HepG2 COP-GFP TGF-b reporter, GFP fluorescence, 18 h; cells stimulated by added recombinant TGF-beta. Potency, µM (series often up to 46.1 µM), inactives show at the highest dose activity, negative = inhibition, usual class: inhibitors. 1,600 tested, 3% active; further: potency means the concentration at half of the fitted maximal effect; nearly all actives have a fitted effect of over 70% in size
* = called active by the depositor; i = inactive; ? = inconclusive; / = no result shown. Unless noted, the call rests on the fitted dose curve; in most records, active means well fitted curve in the direction sought with a large enough effect; inconclusive means small, poorly fitted or top-dose-only effect, or another doubt; inactive means no such curve, though single readings can be large; an effect the other way counts as inactive or inconclusive.

SMILES	D3 antag	TGFb inhibitor	ATXN viability	HepG2 tox-1	DRD3 agonist	ATXN2 expr inh	TGFb CAGA inh	HepG2 tox-2	CCL64 TGFb inh	TGFb COP inh
CCCCC(=O)NC(c1cccc([N+](=O)[O-])c1)c1ccc2cccnc2c1O (centres undefined)	55	?	?	10%	3	/	10µM*	7.3µM*	?	10%
CCSc1ccccc1C(=O)n1nnc2ccccc21	-20	11µM*	i	-30%	-33	-7%	5.8µM*	?	?	2%
Cc1ccccc1NC(=O)c1cc(C(=O)c2cc(Cl)ccc2O)cn(-c2ccccc2C)c1=O	6	7.1µM*	?	-35%	9	-29%	16µM*	?	13µM*	43%
COC(=O)[C@@]1(Cc2ccc(OC)cc2)[C@H]2c3cc(C(=O)N4CCCC4)n(Cc4c(CO)[nH]cc(C)c4=O)c3C[C@H]2CN1C(=O)c1ccccc1	-5	?	i	-1%	3	0%	-14%	-1%	0%	-3%
COC(=O)c1c(SC)nc2ccccc2c1OCc1ccc(Cl)cc1	/	?	i	-14%	12	-2%	/	/	/	/
COc1cc(C2C3CN(C)CC=C3C(C#N)=C(N)C2(C#N)C#N)ccc1OC(C)C (centres undefined)	?	22%	i	-5%	-10	-3%	/	/	/	/
Cc1ccc(-n2c(SCC(N)=O)nc3c(c2=O)C2(CCCC2)Cc2ccccc2-3)cc1	0	8.9µM*	i	11%	-17	-24%	13µM*	15µM*	?	19%
CCOC(=O)N1CCN(C(=O)c2ccc3c(=O)n(Cc4ccc(Cl)cc4)c(=S)[nH]c3c2)CC1	6	?	i	-31%	-5	-16%	/	/	/	/
CCc1nn2c(=O)cc(COc3ccc(/C=C(\C#N)C(=O)Nc4ccc(F)cc4)cc3OC)nc2s1	/	4%	i	7%	4	0%	/	/	/	/
COc1ccc2[nH]c3c(C)c4ccncc4c(C)c3c2c1	-10	3.5µM*	?	11µM*	-24	2µM*	2.3µM*	4.1µM*	2.6µM*	?
C=CCNC(=O)c1onc(CSc2ccc(F)cc2)c1C(=O)NCCOC	10	?	i	2%	15	-1%	-7%	2%	12%	-1%
COc1cc2c(cc1OC)CN(Cc1cc(OC)c(O)c(OC)c1)CC2	1	0%	i	-8%	-15	-5%	/	/	/	/
COc1ccc(-c2nc(-c3ccc4c(c3)OCO4)[nH]c2-c2ccc(OC)cc2)cc1	17	-4%	?	-41%	4	-20%	23µM*	?	26µM*	63%
CCOC(=O)N1CCc2c(sc3ncn(C)c(=O)c23)C1	1	0%	i	-42%	6	10%	/	/	/	/
CC(C)C[C@H]1CN([C@@H](CC(C)C)CN2CCC[C@@H]2CN2C(=S)NC[C@@H]2Cc2ccc(O)cc2)C(=S)N1CCc1ccccc1	-21	10µM*	?	-20%	1	?	13µM*	?	16µM*	54%
Cc1cc(Br)c2c(c1)[C@](O)(c1cn(C)c3ccccc13)C(=O)N2C	4	/	/	/	5	/	/	/	/	/
NS(=O)(=O)c1ccc(CCNC(=O)c2ccc(Cl)s2)cc1	?	-19%	i	-4%	-7	-26%	/	/	/	/
CCOc1ccc(N(CC(=O)NC2CCCCCC2)S(=O)(=O)c2ccccc2)cc1	4	0%	i	36%	-4	-3%	/	/	/	/
CC1Cc2cc(S(=O)(=O)NCCc3ccc(Cl)cc3)ccc2N1C(=O)C1CCC1 (centres undefined)	/	?	i	-20%	-9	-33%	/	/	/	/
C[n+]1c(/C=C/c2ccc(N)cc2)sc2ccccc21	/	-12%	/	-12%	/	/	/	/	/	/
Cc1ccc(SCCNC(=O)c2ccc(C)c(S(=O)(=O)Nc3cccc(C)c3)c2)cc1	8	13µM*	?	-2%	23	?	?	?	?	52%
CCOc1ccc(-c2c(C)nn3c(C)c(C(=O)Nc4cc(C)cc(C)c4)cnc23)cc1OCC	/	0%	i	-4%	-18	-10%	/	/	/	/
Cc1cccc(/C=C(\c2nc3ccccc3[nH]2)S(=O)(=O)c2ccccc2)c1	-62*	10µM*	?	-92%	-16	?	4.6µM*	4.6µM*	5.8µM*	?
CCOC(=O)c1cccc(NC(=O)CC2C(=O)N(c3ccc(Cl)cc3)C(=O)N2C2CCCC2)c1 (centres undefined)	/	?	/	-36%	5	/	/	/	/	/
CCOc1ccccc1NC(=O)CSc1ccc2nc(-c3ccccc3)cn2n1	/	-12%	?	-2%	5	9%	/	/	/	/
SMILES	D3 antag	TGFb inhibitor	ATXN viability	HepG2 tox-1	DRD3 agonist	ATXN2 expr inh	TGFb CAGA inh	HepG2 tox-2	CCL64 TGFb inh	TGFb COP inh
Cc1ccc(S(=O)(=O)N2CCN(CCc3ccccc3)CC2)c(C)c1	-29	?	i	-10%	-24	-10%	23µM*	?	?	8%
C(=C\c1ccccc1)/CN1CCN(C(c2ccnc3ccccc23)c2nnnn2-c2ccc3c(c2)OCCO3)CC1 (centres undefined)	-18	?	?	1%	-10	-17%	15µM*	-27%	?	30%
CCSc1ccc([C@@H]2[C@@H]3C(=O)N(CC)C(=O)[C@@H]3[C@]3(C(=O)OC)CCCN23)cc1	-2	?	i	-21%	-1	8%	?	4%	-11%	0%
Cc1ccccc1OC(C)C(=O)NCCNC(=O)C(C)Oc1ccccc1C (centres undefined)	/	-8%	/	-19%	/	/	/	/	/	/
COc1cccc(C(=O)NC(c2ccc(Cl)cc2)c2cc(Cl)c3cccnc3c2O)c1 (centres undefined)	/	?	i	-5%	6	?	/	/	/	/
CCc1ccc(S(=O)(=O)Nc2c(NC3CCCCC3)c3ccccc3oc2=O)cc1	2	16µM*	i	-25%	4	-12%	?	-6%	13%	-6%
